# Screening results as filed in PubChem BioAssay.
# A selection: hits, their analogues and other compounds. The true share with any hit is near 2.9%.
# PAFAH1B2 FP inh: blocks human PAF acetylhydrolase 1b catalytic subunit 2. P68402. recombinant PAFAH1B2, FP-rhodamine activity probe, fluorescence polarization. inhibition, % at 3.39 µM. hit rate 1.2% among 340,000. AID 492953;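 active means inhibition above the mean of all tested compounds plus 3 SD, cut at about 24% in these data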;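 further: 0% = enzyme with DMSO and 100% = wells lacking PAFAH1B2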
# pPAFAH inh: inhibitors of human plasma PAF acetylhydrolase (pPAFAH); inhibition, % at 3.39 µM; Q13093; hit rate 1.5% among 330,000; recombinant pPAFAH, FP-rhodamine probe fluorescence polarization;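 active means inhibition above the mean inhibition across the screen plus 3 SD, cut at about 25% in these data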;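 further: inhibitors block binding of the rhodamine activity-based probe so polarization drops; 0% = enzyme with DMSO and 100% = wells lacking pPAFAH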
# Target sequence (Q13093 whole entry, looked up): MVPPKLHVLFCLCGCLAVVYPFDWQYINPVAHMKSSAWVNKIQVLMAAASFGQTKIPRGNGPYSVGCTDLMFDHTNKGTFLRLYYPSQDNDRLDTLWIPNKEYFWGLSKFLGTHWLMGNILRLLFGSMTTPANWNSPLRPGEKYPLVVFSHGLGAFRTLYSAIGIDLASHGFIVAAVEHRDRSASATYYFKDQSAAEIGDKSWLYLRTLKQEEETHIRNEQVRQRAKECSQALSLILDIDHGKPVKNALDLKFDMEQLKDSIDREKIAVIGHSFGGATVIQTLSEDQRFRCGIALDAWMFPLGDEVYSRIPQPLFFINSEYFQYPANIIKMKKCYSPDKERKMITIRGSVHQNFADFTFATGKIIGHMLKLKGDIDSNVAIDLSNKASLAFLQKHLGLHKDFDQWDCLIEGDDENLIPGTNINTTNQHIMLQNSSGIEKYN
# PME-1 inh: PME-1 (human) inhibition. hit rate 0.53% among 320,000. recombinant PME-1, FP-Rh probe fluorescence polarization. Q9Y570. inhibition, % at 5.9 µM;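 active means inhibition above the campaign mean of all compounds plus 3 SD, cut at about 26% in these data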;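 further: competitive labeling of PME-1 active site by serine hydrolase directed probe; 0% = PME-1 with DMSO and 100% = wells lacking PME-1 enzyme; inhibitors block probe labeling so polarization falls and inhibition rises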
# PAFAH1B3 FP inh: PAFAH1B3 (human) inhibition; recombinant PAFAH1B3, FP-rhodamine probe, fluorescence polarization; hit rate 0.28% among 340,000; inhibition, % at 3.39 µM; Q15102; AID 492972;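 active means inhibition above the screen-wide average of all tested compounds plus 3 SD, cut at about 25% in these data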;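 further: 0% = enzyme with DMSO only and 100% = wells lacking PAFAH1B3 protein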
# PAFAH2 FP inh: inhibitors of human PAFAH2; Q99487; hit rate 0.99% among 340,000; AID 492956; recombinant PAFAH2, FP-rhodamine activity probe, fluorescence polarization; inhibition, % at 3.39 µM;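 active means inhibition above the mean over all tested compounds plus 3 SD, cut at about 30% in these data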;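 further: inhibitors block probe labeling of enzyme so polarization drops; 0% = enzyme with DMSO and 100% = wells lacking PAFAH2 protein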
# Fam108B inh: Fam108B inhibition, counter-screen for RBBP9 inhibitors; recombinant Fam108B, FP-Rh probe fluorescence polarization; inhibition, % at 9.51 µM; hit rate 0.33% among 300,000; AID 1947;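 active means inhibition above the screen mean inhibition plus 3 SD, computed separately per campaign, cut at about 18% in these data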;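 further: inhibitors lower polarization as less probe binds the enzyme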
# PAFAH2 FP conf: PAFAH2 (human) inhibition, confirmed; hit rate 65% among 2,300; inhibition, % at 3.39 µM; recombinant PAFAH2, FP-rhodamine activity probe, fluorescence polarization; AID 493030; shares compounds with PAFAH2 FP inh;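 active means mean inhibition over three repeats above a set limit taken from the earlier primary screen, cut at about 30% in these data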;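 further: inhibitor blocks binding of rhodamine activity probe so polarization falls; 0% = enzyme with DMSO and 100% = wells lacking PAFAH2 protein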
# Active calls of the source: *; x = no result given.
SMILES,PAFAH1B2 FP inh,pPAFAH inh,PME-1 inh,PAFAH1B3 FP inh,PAFAH2 FP inh,Fam108B inh,PAFAH2 FP conf
c1ccc(Cn2cc(CN3CCCO3)c(-c3ccc4c(c3)OCO4)n2)cc1,3,0,-4,4,-5,0,x
CCCCn1cnc2c(SCc3ccccc3)nc(N)nc21,2,x,x,6,8,x,x
CC(=O)c1ccc(-n2c(CCC(=O)O)ccc2-c2cccs2)cc1,2,6,0,-4,2,-1,x
O=c1c2ccccc2nc2n1CC/C2=C/N1CCN(c2cccc(C(F)(F)F)c2)CC1,23,18,-1,21,33*,2,-1
COc1cc(O)c(C(CCN2CCOCC2)c2ccc(N(C)C)cc2)c(OC)c1 (stereo not given),0,4,3,3,-4,1,x
CC1CCN(C(=O)COC(=O)c2cccs2)CC1,6,6,x,3,35*,x,21
O=C(CCc1nc(-c2ccccc2Cl)no1)NCCc1ccccc1,6,7,2,13,-4,1,x
Cc1ccc(NC(=O)c2ccn(C)n2)c(Br)c1,6,2,-3,2,6,4,x
Cc1ccc(NC(=O)CCNC(=O)c2ccc(Br)cc2)cc1S(=O)(=O)N1CCCCCC1,3,15,-5,2,3,-3,x
O=C(COC(=O)c1ccc2[nH]c3c(c2c1)CCCC3)Nc1ccc(Cl)cc1Cl,-2,5,6,4,25,1,x
Cc1cccc(NC(=O)COC(=O)CC2CCCC2)c1C,5,x,x,-3,52*,x,38*
N#Cc1ccc(Cl)cc1NC(=O)COC(=O)c1cccc(S(=O)(=O)N2CCOCC2)c1,3,1,11,1,46*,x,38*
C[C@H](NC(=O)C1CC(=O)N(c2ccc(F)cc2)C1)C(=O)N1CCCCC1 (stereo not given in full),2,-5,-8,-1,30*,-2,5
COc1ccc(NC(=O)Nc2sc(=S)n(C)c2C)cc1,2,6,6,-2,0,2,x
COc1ccc(C(=O)NCCCOC(C)C)cc1OC1CCN(C(C)=O)CC1,1,-4,2,3,11,-1,x
Cc1cccc(C(=O)OCC(=O)NCc2cccs2)c1,-4,6,2,3,41*,4,29
COc1cc(/C=C/C(=O)OCC(=O)NC(=O)NC(C)(C)C)cc(OC)c1OC,5,2,-2,2,4,-2,x
Cn1c(=O)c2nc(Cl)c(-c3ccccc3)nc2n(C)c1=O,-1,-3,4,2,33*,4,38*
CCOC(=O)C1CCCN(S(=O)(=O)c2ccc3c4c2CC(=O)N4CC(C)S3)C1 (stereo not given),-3,16,6,3,35*,1,18
CCC(=O)c1ccc(OCC(=O)Nc2ccccc2C(=O)N2CCCCC2)cc1,1,3,1,2,1,4,x
Cc1ccc(NS(=O)(=O)c2cc(C(=O)O)ccc2Cl)c(C)c1,18,6,2,2,54*,-4,3
O=C(O)CSc1cccc[n+]1[O-],-1,0,5,5,-4,1,x
CCOc1ccccc1NC(=O)CSc1nnc(-c2cccnc2)o1,5,-1,2,2,2,-2,x
Oc1ccc(Cl)cc1C=Nc1ccccc1Br,2,0,-2,12,8,0,x
C=CCn1c(COc2ccccc2)nnc1SCC(=O)N/N=C/c1cc(Cl)ccc1O,5,10,-2,7,8,-3,x
CC(C)(C)NC(=O)COC(=O)c1ccc(O)cc1,0,4,4,1,64*,0,53*
COc1cc(/C=C/C(=O)OCC(=O)NCCC2=CCCCC2)ccc1O,3,14,11,-5,57*,-2,63*
Cn1nnnc1SCCNCc1ccccc1OCc1ccccc1Cl,1,0,0,5,-2,-7,x
CCOc1c(Nc2ccc(C(C)C)cc2)c(=O)c1=O,3,6,10,-1,5,-1,x
